MARV entry inh: blocks Marburg virus binding to or entry into cells | Marburg virus pseudotyped entry inhibition, cell reporter | Potency, µM (series often up to 37.8 µM), for inactives: at the highest dose activity change, negative = inhibition, usual class: inhibitors | hit rate 1.8% among 300,000 | AID 540276; calls by dose curve; tested in HEK293 cells
FMDV antiviral: foot and mouth disease virus antiviral activity. FMDV antiviral cell-based qHTS. Potency, µM (top dose mostly 57.9 µM), without a hit: at the top dose activity change, negative = inhibition, most hits filed as inhibitors. hit rate 1.2% among 410,000. AID 1159524; calls by dose curve; tested in HEK293T cells; further: read-out not given here; nearly all actives have a fitted effect of over 45% in size
RE007 growth inh: less growth of the S. pombe RE007 Vpr strain; S. pombe RE007 Vpr strain, BacTiter-Glo ATP luminescence, 24 h; Potency, µM (highest dose often 92.2 µM), inactives show at the highest dose activity change, negative = less growth, usual class: inhibitors; hit rate 0.21% among 360,000; AID 651644; active means well fitted falling curve with a large enough effect; inconclusive means small, poorly fitted or top-dose-only effect; inactive means no such curve, though single readings can be large or run the other way; further: nearly all actives have a fitted effect of over 50% in size
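Fission yeast strain RE007, carrying one chromosomally integrated HIV-1 vpr copy, was seeded at OD 0.01 in PMG+AL medium with 23 nL pinned compound. After 24 h at 30 °C and 99% humidity, viability was read by BacTiter-Glo luminescence.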
Sm TGR block: blocks Schistosoma mansoni thioredoxin glutathione reductase | hit rate 3% among 360,000 | Potency, µM (highest dose often 114 µM), for the others: at the highest dose activity change, negative = inhibition, hits mostly inhibitors | purified TGR, DTNB reduction, TNB absorbance 405 nm | Q962Y6; further: nearly all actives have a fitted effect of over 60% in size
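First, TGR (20 nM dispensed) and NADPH were mixed with compound. Second, a 15 min room-temperature incubation followed. Third, further NADPH and then DTNB were added to start the reaction. Finally, TNB absorbance was monitored kinetically.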
Lassa entry inh: inhibitors of Lassa virus binding or cell entry; Potency, µM (top dose mostly 37.9 µM), without a hit: at the top dose activity change, negative = inhibition, hits mostly inhibitors; Lassa virus pseudotype entry inhibition, cell reporter; hit rate 1.2% among 300,000; AID 540256; calls by dose curve; tested in HEK293 cells; further: nearly all actives have a fitted effect of over 50% in size
HCV inhibitor: inhibitors of hepatitis C virus infection | hit rate 3.4% among 340,000 | Potency, µM (titrated, usually from 41.8 µM), without a hit: at the top dose activity change, negative = inhibition, usual class: inhibitors | Huh7.5.1 HCVcc-Cre infection, luciferase reporter, 44 h | AID 651820
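Compounds are dispensed onto cells plated 4 h earlier at 1,000 per well, with HCVcc-Cre virus (about 0.5 moi) added next. Following 44 h of culture, luminescent signal is measured for 15 sec after 15 min with substrate at room temperature.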
* marks the source's active call; other numbers are inactive results; ? = inconclusive; . = no result shown; [ ] = another dose, or the depositor's remark. Shown are actives, neighbours in structure and some others; about 7.2% of the full set was active somewhere. Unless noted, the call rests on the fitted dose curve; in most records, active means well fitted curve in the direction sought with a large enough effect; inconclusive means small, poorly fitted or top-dose-only effect, or another doubt; inactive means no such curve, though single readings can be large; an effect the other way counts as inactive or inconclusive. On the % scale 0 is the no-effect control and ±100 the full control effect; potency means the concentration at half of the fitted maximal effect.

SMILES	MARV entry inh	FMDV antiviral	RE007 growth inh	Sm TGR block	Lassa entry inh	HCV inhibitor
CCN1C(=O)[C@H]2[C@@H](c3ccc(-c4ccc5c(c4)OCO5)c(OC)c3)N[C@@](CC(C)C)(C(=O)OC)[C@H]2C1=O	.	-22%	-6%	50µM*	.	-21%
O=C(CCCN1C(=O)c2ccccc2C1=O)N1CC[C@@H](c2ccccc2)C1	0%	.	.	.	.	.
Cc1ccccc1C(=O)Nc1ccccc1C(=O)OCc1cc(=O)n2ccsc2n1	.	-3%	.	0%	15%[46.1 µM]	.
Cc1oc2c(cc(NS(=O)(=O)c3ccc(C(C)C)cc3)c3ccccc32)c1C(=O)O	?	-15%	5%	?	23%[46.1 µM]	7%
CC1(C)CC2(C)OC(=N)C1(C#N)C2(C#N)C#N (configuration not stated)	?	22µM*	-4%	13µM*	?	-6%
Cc1oc(-c2ccccc2Cl)nc1CS(=O)(=O)CC(=O)NCc1ccc(F)cc1	-13%[46.1 µM]	-19%	.	45µM*	3%[46.1 µM]	.
CCOC(=O)C1=C(c2ccccc2)OC(N)=C(C#N)C1c1cccs1 (configuration not stated)	6%	-2%	13%	45µM*	8%	5%
N#C/C(=C\c1ccccc1[N+](=O)[O-])c1nc(C2CC2)cs1	-4%	14%	-28%	-17%	1%	-5%
COc1ccccc1CNc1nc(NCc2ccccc2F)c2sccc2n1	.	28µM*	-1%	.	.	.
COc1cc2c(c3oc(=O)cc(CC(=O)O)c13)CCC(C)(C)O2	.	5%	-1%	0%	.	10µM*
O=C(NCc1ccco1)/C(=C/c1ccco1)NC(=O)c1ccc(Br)o1	30%	-6%	-6%	40µM*	19%	?
CCc1noc(C)c1C(=O)N1CCOc2ccc(CN3CCCC(C(=O)c4cccnc4)C3)cc2C1 (configuration not stated)	.	-6%	.	.	.	.
COC(=O)[C@@H]1CCCN1Cc1ccc2c(c1)CN(Cc1ccc3c(c1)CCO3)CCO2	.	-7%	.	.	.	.
Cc1cc(C)n(-c2nc(C)c(C)c(=O)n2CC(=O)Nc2ccc([N+](=O)[O-])cc2)n1	.	-11%	.	6%	-23%[46.1 µM]	.
N=c1sccn1CC(=O)NCc1ccc(Cl)cc1Cl	13µM*	15%	-17%	-1%	8%[46.1 µM]	-9%
COc1ccc(/C=N/N2CCN(Cc3ccccc3)CC2)cc1	.	4%	3%	7%	.	-16%
COc1cccc(OCc2cc(C(=O)N3CCC(c4ccncc4)CC3)no2)c1	?	-27%	-11%	-3%	?	10µM*
Cc1cccc(NC(=O)CSc2cn(CC(=O)N3CCCCCC3)c3ccccc23)c1	.	-2%	.	-7%	26%[46.1 µM]	.
COc1ccc(NC(=S)Nc2cccc([N+](=O)[O-])c2)cc1	?	21%	3%	20µM*	6%	-14%
COc1ccc(Cl)cc1NC(=O)CSc1cc(C)[nH]c(=O)n1	.	-1%	.	-5%	-9%[46.1 µM]	.
S=C(NC1CCCCC1)N1CCN(C/C=C/c2ccccc2)CC1	?	-17%	-23%	1%	-24%	8.9µM*
O=C(C[n+]1cccc2ccccc21)c1ccc(Cl)cc1	.	-13%	-8%	-3%	.	-10%
CCOc1nc(-c2ccccc2)ccc1-c1noc(-c2ccco2)n1	?	-10%	17%	-9%	-9%	10µM*
FC(F)(F)c1ccccc1-n1c(-c2ccco2)n[nH]c1=S	-8%[46.1 µM]	14µM*	1%	-6%	-4%[46.1 µM]	18%
C=C1CC(COc2cc(=O)oc3ccccc23)(c2ccccc2)OC1=O (configuration not stated)	?	14µM*	-23%	.	-19%	?
COC(=O)[C@@H]1CC23C(=NC(c4ccc([N+](=O)[O-])cc4)=C(C(F)(F)F)[C@@H]2N(C)c2ccccc23)N1C(C)=O (some centres not stated)	8%[14.2 µM]	.	.	.	.	.
COc1ccc(N2C(=O)CC(Nc3cccc(C(C)=O)c3)C2=O)cc1OC (configuration not stated)	-21%[46.1 µM]	21%	14%	56µM*	-2%	17%
CC(C)CC1(C(=O)NCCc2c[nH]c3ccccc23)C=CCN1C(=O)c1ccccc1 (configuration not stated)	-33%	9%	8%	40µM*	-11%	0%[8.37 µM]
CCn1c(CN2CCC(C)CC2)nc2cc(NC(=O)COc3ccc(Cl)c(C)c3)ccc21	?	18µM*	.	-16%	?	.

Screening data: PubChem, National Center for Advancing Translational Sciences (NCATS)
